Measurements published in the supplement of paper PMC12636033.
± gives the standard deviation of the averaged measurements. In all, about 33,000 sequences were measured (“E-score (rank enrichment, -0.5 to 0.5)”: median about -0.0028, highest 2% from about 0.23 on). Shown is part of a subset that was picked to be rich in the highest values.

system: 2Sb-muMax20 (muMax20 with two 1,3-bis(methyl)benzene Cys staples, A13C/A17C and Q88C/A92C, C-terminal Lys); assay: PBM 8-mer E-score (E-score (rank enrichment, -0.5 to 0.5)); higher = stronger preferential binding
Protocol: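 Protein binding microarray (universal PBM chip covering all 10-mers in fixed probe flanks) with chemically synthesized human Max(13-93) bHLH-LZ analogs (not full-length Max) bearing noncanonical residues (hArg, Tha, Aib, Nle at 65) and aromatic Cys staples. Read-out per 8-mer (and its reverse complement): E-score (rank-based enrichment, -0.5 to 0.5) and Z-score of median probe intensity.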

Sequence	PBM 8-mer E-score
GCCCCAAA	0.117 ± 0.0026
AGTCAATA	0.09 ± 0.0033
TAGCAATA	-0.02 ± 0.012
AATTGGCT	0.131 ± 0.011
CTGCACGC	0.0673 ± 0.012
GTACGCAA	-0.0811 ± 0.049
AGCATTAA	0.245 ± 0.037
ATCGCTAC	-0.0426 ± 0.015
AATAGGAA	-0.0166 ± 0.01
AGAAATAG	0.232 ± 0.034
AACAAAAT	0.275 ± 0.042
TAACCGTA	0.179 ± 0.033
CATGTGGG	0.193 ± 0.0078
CATCGTTC	-0.12 ± 0.012
ACATGTTC	0.144 ± 0.088
GACCCCAA	0.129 ± 0.058
ACGGGTAA	0.0152 ± 0.05
CCTTTCAC	0.0485 ± 0.022
AGACAATG	-0.0359 ± 0.045
TATTAAAA	0.142 ± 0.065
ACGCAACC	-0.0577 ± 0.0052
ACATATAG	0.131 ± 0.031

Sequence	PBM 8-mer E-score
CACGCGTC	0.2 ± 0.0088
CGTGGGTA	0.00707 ± 0.0098
TCACCCAA	0.154 ± 0.032
AACTTTGT	0.12 ± 0.0076
CAACCTGA	-0.0727 ± 0.068
ATATCCGC	-0.0334 ± 0.094
ATACAGTG	0.237 ± 0.028
GACAGGGA	-0.156 ± 0.072
AATAAACA	0.195 ± 0.025
TATATTAA	0.158 ± 0.011
CCCCCAAC	-0.195 ± 0.066
GATTCGAC	-0.119 ± 0.031
ACCCTTGA	-0.145 ± 0.041
AAAACAGC	0.13 ± 0.037
ATCACCCC	0.27 ± 0.0061
AAATCACA	0.199 ± 0.0051
CAGTATCC	0.0515 ± 0.025
GATACAAC	0.0906 ± 0.034
AATAGGGA	0.23 ± 0.0053
ATAGGCAA	0.248 ± 0.061
CGAATGCG	-0.0308 ± 0.079
CACCATTA	-0.044 ± 0.042

Sequence	PBM 8-mer E-score
CGTCCACC	-0.0444 ± 0.07
GTACAACA	0.159 ± 0.0065
TTCCTCAA	-0.0714 ± 0.003
CCCCCCAC	-0.238 ± 0.085
AAATCCGA	0.0186 ± 0.034
TACAAACA	-0.0196 ± 0.043
TAGTATGA	0.233 ± 0.017
AAAAAACC	0.143 ± 0.026
CATAAATA	0.293 ± 0.029
ACCGTCAG	-0.115 ± 0.051
GAGCAATC	-0.0835 ± 0.0098
GCCCGCCA	0.0111 ± 0.022
TGAAGAAA	-0.0313 ± 0.065
ACCAACTA	0.0506 ± 0.082
ACACGTGG	0.416 ± 0.0009
CACACCTA	0.251 ± 0.023
TTATGAAA	-0.0227 ± 0.036
TACGAAGA	0.16 ± 0.034
ACAATACC	0.247 ± 0.01
TAGGGGCA	0.267 ± 0.013
ATATATGC	0.196 ± 0.029
CCACCCCG	0.0359 ± 0.026

Sequence	PBM 8-mer E-score
ACGGATCT	-0.242 ± 0.042
CCATACCG	0.0521 ± 0.016
AACCCCAT	0.156 ± 0.03
CAAGCGCA	0.27 ± 0.03
CGAACCGA	-0.228 ± 0.013
ATTGGGGC	0.284 ± 0.0076
ACACCTAT	0.0344 ± 0.0022
CAGCACGC	-0.176 ± 0.048
GATCTCCC	0.122 ± 0.056
TCTCGCCA	0.0619 ± 0.024
CTGGGGTA	0.179 ± 0.0054
AGACCATG	-0.149 ± 0.029
CATTACCC	-0.0464 ± 0.014
GTACAAAC	0.028 ± 0.04
CACACATA	0.00584 ± 0.1
ACACGTAT	0.205 ± 0.022
CCCACCCA	0.387 ± 0.029
CATACGAG	0.039 ± 0.023
ATAGATAA	0.185 ± 0.09
TTAATGAA	0.115 ± 0.088
ATGTGGAA	0.173 ± 0.015
CAGGTAGG	0.0772 ± 0.037

Sequence	PBM 8-mer E-score
CATCATGA	0.0474 ± 0.048
ATTAGGTG	0.199 ± 0.0049
AAGAATCG	0.202 ± 0.011
AATTATTG	0.262 ± 0.017
ACGTACGT	0.0796 ± 0.0024
CCCAAGTA	0.209 ± 0.045
AAGTATAC	0.236 ± 0.038
GAAGGAGA	0.278 ± 0.031
AAAATATA	0.178 ± 0.027
CCCCACAG	-0.09771 ± 0.00011
ATTTTATG	0.0605 ± 0.031
AATTGCTA	0.268 ± 0.048
TCAGCCGA	-0.258 ± 0.094
AGGCCCGG	-0.321 ± 0.063
AGCATTAC	-0.0652 ± 0.011
GATATATA	0.152 ± 0.015
CATCGGAC	-0.165 ± 0.033
CCAATTAC	0.238 ± 0.015
AATAATAG	0.146 ± 0.0061
AACAATAA	0.133 ± 0.017
GTGGGATA	0.274 ± 0.071
GTAATAGA	0.253 ± 0.0043
